Source: PubChem BioAssay
Activity calls are given as the source filed them. Rule as the data show it, unless noted: active = inhibition above about 80%; inactive = the rest.

Key:
[1] = sensitizers of A549 cells to miR-34 induction, primary screen, imaging, A549 dox-inducible miR-34, nuclei and caspase counts (AID 1347080;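 active = compounds whose cell count with miR-34 switched on is under 0.7 times the count with it off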); conditions: A549 miR-34 inducible, Hoechst nuclei count, 48 h
[2] = survival rescue of mitochondrial mutant cells in low glucose, primary screen, MELAS cybrids, Rieske KO mouse fibroblasts, CellTiter-Glo (AID 1508586);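 also: z relative to plate mean and SD of compound and empty wells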
[3] = LFS_MB_P medulloblastoma growth inhibition, cell-based, chromothripsis tumors, cisplatin or BGB combos (AID 1671449); conditions: LFS_MB_P medulloblastoma cells;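 also: cells exposed for 96 hours; 0% = vehicle DMSO and 100% = killing by high DMSO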
[4] = HDN33 neuroblastoma growth inhibition, cell-based, chromothripsis tumors, cisplatin or BGB combos (AID 1671450); conditions: HDN33 neuroblastoma cells, stronger effect = higher value;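 also: cells exposed to compound for four days; 0% = vehicle DMSO and 100% = cell killing by high DMSO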
[5] = ICB984 medulloblastoma cell growth inhibition, synergistic combos for chromothripsis tumors, cisplatin or BGB combos (AID 1671451; call rule not given here;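 also: cells exposed for 96 hours before readout; 0% = vehicle DMSO and 100% = killing by high DMSO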); conditions: ICB984 medulloblastoma cells, drug combinations, stronger effect = higher value
[6] = LFS_MB_1R medulloblastoma cell growth inhibition, synergistic combos for chromothripsis tumors, cisplatin or BGB combos (AID 1671452); conditions: LFS_MB_1R medulloblastoma cells, stronger effect = higher value;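 also: cells exposed for 96 hours before readout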
[7] = HTB85 osteosarcoma cell growth inhibition, synergistic combos for chromothripsis tumors, BGB or cisplatin IC20 combos (AID 1671453); conditions: HTB85 osteosarcoma cells, drug combinations, stronger effect = higher value;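 also: cells exposed for 96 hours before readout; 0% = vehicle DMSO and 100% = high DMSO killing control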
[8] = CRL2098 osteosarcoma cell growth inhibition, synergistic combos for chromothripsis tumors, BGB or cisplatin IC20 combos (AID 1671454); conditions: CRL2098 osteosarcoma cells, drug combinations, stronger effect = higher value;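 also: cells exposed for 96 h before readout; 0% = vehicle DMSO and 100% = killing by high DMSO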
[9] = HD-MB03 medulloblastoma cell growth inhibition, synergistic combos for chromothripsis tumors, BGB or cisplatin IC20 combos (AID 1671455; in the data active = inhibition above about 83%;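 also: 0% = vehicle DMSO and 100% = high DMSO as cytotoxic control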); conditions: HD-MB03 medulloblastoma cells, stronger effect = higher value
[10] = UWB1.289 ovarian carcinoma cell growth inhibition, synergistic combos for chromothripsis tumors, BGB or cisplatin combos (AID 1671456); conditions: UWB1.289 ovarian carcinoma cells, stronger effect = higher value;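 also: cells exposed to compound for four days; 0% = vehicle DMSO and 100% = killing by high DMSO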
[11] = LFS_MB_2R medulloblastoma cell growth inhibition, synergistic combos for chromothripsis tumors, cisplatin combos (AID 1671457); conditions: LFS_MB_2R medulloblastoma cells, stronger effect = higher value;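 also: cells exposed to compound for four days before readout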
[12] = MDA-MB-436 breast carcinoma cell growth inhibition, synergistic combos for chromothripsis tumors, BGB or cisplatin combos (AID 1671458; call rule not given here;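 also: cells exposed for 96 hours; 0% = vehicle DMSO and 100% = killing by high DMSO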); conditions: MDA-MB-436 breast carcinoma growth inhibition, drug combinations, stronger effect = higher value
[13] = UWB1.289_BRCA1 ovarian cancer growth, cell-based, BGB or cisplatin combinations (AID 1671459); conditions: UWB1.289 BRCA1 ovarian carcinoma, drug combinations, stronger effect = higher value
[14] = human astrocyte viability loss, single and combined drugs, cytotoxicity control for chromothriptic childhood tumor combination screen, cell-based, BGB or cisplatin IC20 combos (AID 1671460); conditions: Human astrocytes, drug combinations, stronger effect = higher value;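 also: cells exposed to compounds for 96 hours before viability readout; 0% = vehicle and 100% = killing control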
[15] = growth inhibition of BT084 medulloblastoma cells, cell-based, ICGC_MB145, cisplatin and BGB IC40 combos (AID 1671461); conditions: drug combinations, stronger effect = higher value;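 also: cells exposed to drugs for 96 hours; 0% = vehicle DMSO and 100% = high DMSO full killing control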
[16] = growth inhibition of RCMB18 medulloblastoma cells, cell-based, cisplatin and BGB IC40 combos (AID 1671462); conditions: stronger effect = higher value;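 also: cells exposed to compound for four days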
[17] = growth inhibition of CRL1545 osteosarcoma cells, cell-based, cisplatin and BGB IC20 combos (AID 1671464); conditions: stronger effect = higher value;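 also: cells exposed to compound for 96 hours before readout; 0% = vehicle DMSO and 100% = high DMSO killing control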
[18] = measured here: combination with BGB IC40, at 0.05 µM
[19] = measured here: with BGB IC20 combination, at 0.5 µM
[20] = measured here: with cisplatin IC20 combination, at 0.5 µM
[21] = measured here: combination with cisplatin, at 0.5 µM
[22] = measured here: combination with cisplatin, at 5 µM

NC(=S)NN=Cc1ncccc1N
fold change ([1]; stronger effect = lower value, cell number ratio, induced over uninduced): 1.15 (inactive)
fold change ([1]; measured here: relative caspase fold change +Dox/-Dox): 0.619
cell count ([1]; measured here: total cells with miR-34 induction, stronger effect = lower value): 1840
cell count ([1]; measured here: total cells without miR-34 induction): 1600
z-score ([2]; MELAS cybrid survival, CellTiter-Glo 48 h, stronger effect = higher value): 1.28
z-score ([2]; Rieske KO mouse fibroblast survival, CellTiter-Glo 72 h): 3.3
inhibition ([3]; at 0.5 µM, stronger effect = higher value): -16.7% (inactive)
inhibition ([3]; measured here: combination with BGB IC20, at 0.005 µM): -2.55%
inhibition ([3]; measured here: combination with BGB IC40, at 0.005 µM): -23%
inhibition [3, 18]: -3.08%
inhibition ([3]; measured here: combination with cisplatin, at 0.5 µM, stronger effect = higher value): -29.8%
inhibition ([3]; measured here: combination with cisplatin, at 5 µM, stronger effect = higher value): -31.8%
inhibition ([4]; BGB combo, at 5 µM): 85%
inhibition ([4]; at 0.5 µM): 11.9% (inactive)
inhibition ([4]; cisplatin combo, at 5 µM): 80.1%
inhibition [4, 19]: 3.11%
inhibition [4, 20]: 14.3%
inhibition ([4]; single agent, at 5 µM): 84.5%
inhibition ([5]; BGB IC20 combo, at 0.005 µM): -9.24%
inhibition ([5]; BGB IC40 combo, at 0.005 µM): -38.2%
inhibition ([5]; BGB IC40 combo, at 0.05 µM): -31.3%
inhibition ([5]; at 0.5 µM): -16.4% (inactive)
inhibition ([5]; cisplatin combo, at 0.05 µM): -36.5%
inhibition ([5]; cisplatin combo, at 0.5 µM): -17.6%
inhibition ([5]; cisplatin combo, at 5 µM): -14.8%
inhibition ([5]; measured here: 5 uM single agent, at 5 µM): -38.9%
inhibition ([6]; at 0.5 µM): -7% (inactive)
inhibition [6, 18]: -3.08%
inhibition [6, 21]: 22.7%
inhibition [6, 22]: -19.1%
inhibition ([7]; at 0.5 µM): -8.27% (inactive)
inhibition ([7]; measured here: with BGB IC20, at 0.5 µM): -17.3%
inhibition ([7]; measured here: with BGB IC20, at 5 µM): 67.1%
inhibition ([7]; measured here: with cisplatin IC20, at 0.5 µM): -3.68%
inhibition ([7]; measured here: with cisplatin IC20, at 5 µM): 77.8%
inhibition ([7]; single agent, at 5 µM): 84.1%
inhibition ([8]; at 0.5 µM): -55.6% (inactive)
inhibition ([8]; measured here: combination with BGB at IC20, at 0.5 µM): -6.91%
inhibition ([8]; measured here: combination with cisplatin at IC20, at 0.5 µM): -62.8%
inhibition ([9]; at 0.5 µM): -11.3% (inactive)
inhibition ([9]; measured here: combo with BGB at IC20, at 0.5 µM): -13%
inhibition ([9]; measured here: combo with cisplatin at IC20, at 0.5 µM): -15.8%
inhibition ([10]; at 0.5 µM): -4.48% (inactive)
inhibition ([10]; measured here: inhibition with BGB combination, at 0.05 µM): -19.9%
inhibition ([10]; measured here: inhibition with cisplatin combination, at 0.05 µM): -12.6%
inhibition ([11]; at 0.5 µM): -23.1% (inactive)
inhibition [11, 21]: -11.4%
inhibition [11, 22]: -13.5%
inhibition ([12]; at 0.5 µM): -24% (inactive)
inhibition ([12]; measured here: BGB combination, at 0.5 µM): -21.8%
inhibition ([12]; measured here: BGB combination, at 5 µM): 39.5%
inhibition ([12]; measured here: cisplatin combination, at 0.5 µM): -34.4%
inhibition ([12]; measured here: cisplatin combination, at 5 µM): 62.7%
inhibition ([13]; BGB combination, concentration series, at 5 µM): 56.4%
inhibition ([13]; at 0.5 µM): 0.83% (inactive)
inhibition ([13]; cisplatin combination, concentration series, at 5 µM): 62.5%
inhibition ([14]; at 0.5 µM): 13.8% (inactive)
inhibition ([14]; measured here: combo with BGB IC20, at 0.5 µM): 17.9%
inhibition ([14]; measured here: combo with cisplatin IC20, at 0.5 µM): 11.3%
inhibition ([15]; at 0.5 µM): -38.9% (inactive)
inhibition ([15]; cisplatin combination, at 0.5 µM): -29.3%
inhibition ([15]; cisplatin combination, at 5 µM): -3.12%
inhibition ([15]; measured here: BGB IC40 combination 0.05 uM, at 0.05 µM): -31.2%
inhibition ([15]; single agent, at 5 µM): -27%
inhibition ([16]; at 0.5 µM): -9.8% (inactive)
inhibition ([16]; cisplatin combo, at 5 µM): 15.6%
inhibition ([16]; measured here: BGB IC40 combination, at 0.05 µM): -6.51%
inhibition [16, 21]: 3.15%
inhibition ([16]; single agent, at 5 µM): -34.2%
inhibition ([17]; at 0.5 µM): 10.3% (inactive)
inhibition [17, 19]: -9.01%
inhibition [17, 20]: 19.9%
inhibition ([17]; single agent, at 0.05 µM): 29.3%
inhibition ([17]; single agent, at 5 µM): 63.9%
